Consider 51 compounds from PubChem BioAssay AID624417 (National Center for Advancing Translational Sciences (NCATS), 2012).

The whole screen tested about 410,000 compounds, of which about 6,400 (1.6%) were called active. Another 20% or so got no clear call; they are omitted. The list comes from a sample in which actives are over-represented; it also holds similar structures and randomly drawn compounds. A number with no mark means an inactive call. Calls follow the shape of the dose curve; as a rule, active = well fitted inhibition curve with a large enough effect; inconclusive = small, poorly fitted or top-dose-only effect; inactive = no such curve, though single readings can be large or run the other way.
% is scaled to controls: 0 for no effect and ±100 for the full control effect; potency is read from the fitted curve at half-maximal effect.

Sequence of Glucagon-like peptide 1 receptor (Homo sapiens) (P43220 whole entry, looked up): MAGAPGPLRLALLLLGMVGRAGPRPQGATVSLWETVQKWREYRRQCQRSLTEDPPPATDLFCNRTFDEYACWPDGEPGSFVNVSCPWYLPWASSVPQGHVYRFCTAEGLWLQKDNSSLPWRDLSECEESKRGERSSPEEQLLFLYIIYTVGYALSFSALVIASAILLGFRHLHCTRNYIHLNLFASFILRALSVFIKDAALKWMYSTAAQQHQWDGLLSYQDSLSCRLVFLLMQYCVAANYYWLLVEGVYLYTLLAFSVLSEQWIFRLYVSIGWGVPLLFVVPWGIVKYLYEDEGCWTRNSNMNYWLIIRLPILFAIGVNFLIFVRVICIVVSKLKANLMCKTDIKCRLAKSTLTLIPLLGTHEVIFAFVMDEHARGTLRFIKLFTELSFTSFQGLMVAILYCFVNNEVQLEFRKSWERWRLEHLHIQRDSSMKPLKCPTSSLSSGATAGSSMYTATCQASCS

The test concerns the target Glucagon-like peptide 1 receptor (Homo sapiens) (UniProt P43220). Description: qHTS of GLP-1 Receptor Inverse Agonists (Inhibition Mode). Also: nearly all actives have a fitted effect of over 55% in size. The conditions noted are these: HEK293 GLP-1R CRE-luciferase, luminescence, 24 h, GLP-1R form is constitutively active; series mostly up to 38.3 µM; activity change, negative = inhibition: at the top concentration. In a few lines:
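HEK293 cells stably co-expressing a cAMP-responsive luciferase reporter and constitutively active GLP-1R were seeded, incubated 12 h, then exposed to compounds for 24 h at 37 C. Luminescence was read 12 min after detection reagent; inverse agonists lower signal.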
(In general: In qHTS, concentration-response curves come from the screen itself.)
Take `Cc1cccc(C)c1N1CCN(S(=O)(=O)N2CCCCC2)CC1`: the Potency was 10 µM (active).
`Cc1ccc(CN(CC(=O)NC2CCCCC2)C(=O)c2csnn2)cc1`: the “activity change, negative = inhibition” value is -22.4%.
On to `O=S1(=O)CC(N2CCN(CCO)CC2)CN1C1CCCC1` (stereo unspecified), for which the “activity change, negative = inhibition” value is 16.4%.
For the compound `CCC1=Nc2cc(C(=O)NCCN3CCCC3)ccc2Sc2ccc(C)cc21`, the Potency was 3.55 µM (active).
Take `COCCNC(=O)c1cc2c(Br)ccc(Br)c2nc1N`: the “activity change, negative = inhibition” value was 3.82%.
With `O=C1[C@H]2[C@@H](c3ccc(C(F)(F)F)cc3)N[C@]3(CCCN(Cc4ccc(Cl)cc4)C3=O)[C@H]2C(=O)N1Cc1ccccc1`, the Potency is 4.47 µM (active).
As to `Cc1cccc(-c2noc(-c3ccc(F)cc3)n2)c1`, the “activity change, negative = inhibition” value was 1.87%.
`COc1ccccc1CNC(=O)c1cc(-c2cc(F)ccc2OC)n[nH]1`: the “activity change, negative = inhibition” value is -19.5%.
`CC[C@@H]1CC2=C(C(=O)OC(C)(C)O2)[C@@H](CC)O1`: the “activity change, negative = inhibition” value is 26.8%.
Consider `COc1cc(OC)cc(C(=O)NC2CCN(C(=O)N3c4ccccc4Sc4ccccc43)CC2)c1`, for which the Potency was 10 µM (active).
With `CC1CCCN(CC(O)COCc2ccccc2)C1` (stereo unspecified), the “activity change, negative = inhibition” value was -6.19%.
`CCCNC(=O)C[C@@H]1CC[C@@H]2[C@H](COC[C@H](O)CN2C(=O)c2cc(Cl)cc(Cl)c2)O1`: the “activity change, negative = inhibition” value was 10.5%.
In the case of `CCOc1ccc(-c2noc(CCC(=O)NC3CCCC3)n2)cc1OC`, the “activity change, negative = inhibition” value was 2.22%.
The same measure, in the same setting: the same measure for `COC(=O)c1ccc(NCC(=O)c2ccccc2)cc1`: 4.32%.
Turning to `O=C1[C@H]2[C@@H](c3ccc(F)cc3)N3C(=O)N(c4ccc(C(F)(F)F)cc4)C(=O)[C@@]3(Cc3ccccc3)[C@H]2C(=O)N1C1CCCCC1`, the Potency is 2.24 µM (active).
Turning to `CCOC(=O)N1CCN(C(=O)C[C@@H]2C[C@@]3(C(=O)OC)CC(C)(C)CC=C3N(Cc3ccco3)C2=O)CC1`, the “activity change, negative = inhibition” value is -19.4%.
On the same count and under the same terms, the same measure for `O=C(O)c1ccc(N=NN2CCOCC2)cc1`: 0.44%; for `CCc1c(N=O)c(-c2ccccc2)n(O)[n+]1[O-]`: 15.7%.
For `COCCN(C(=S)Nc1ccccc1OC)C1CCN(C(C)C)CC1`, the “activity change, negative = inhibition” value is -16.1%.
As to `O=C(CCc1ccccc1)NCc1ccc2c(c1)CCN2C(=O)c1ccccc1`, the “activity change, negative = inhibition” value is 2.5%.
`COc1ccccc1N(C)S(=O)(=O)c1ccc(C(=O)NC2CCCCCC2)cc1`: the Potency was 10 µM (active).
With `CCCN(CC(=O)Nc1ccccc1C)C(=O)c1ccc(OCC(=O)N2CCOCC2)c(OCC)c1`, the “activity change, negative = inhibition” value was 7.89%.
On the same count and under the same terms, the same measure for `CCc1nc2c(OCC(N)=O)cccn2c1N(C)C(=O)c1ccc(OC)cc1`: 21.3%; for `Cc1ccccc1OS(=O)(=O)c1cccc([N+](=O)[O-])c1`: -32.3%.
In the case of `COc1ccc(C(CNC(=O)CSc2ccccc2)N2CCOCC2)cc1` (stereo unspecified), the “activity change, negative = inhibition” value is -4.63%.
For the compound `Cc1cccc(C)c1-n1nnnc1C1(C)CCC(=O)N1CCOc1ccccc1` (stereo unspecified), the “activity change, negative = inhibition” value is 6.38%.
With `FC(F)(F)c1cccc(Cc2noc(CN3CCC(N4CCCCC4)CC3)n2)c1`, the Potency was 5.62 µM (active).
Regarding `CSC(=S)N/N=C/c1c[nH]c2ccccc12`, the Potency was 3.16 µM (active).
As to `COCCNC(=O)C1C(=O)Nc2ccccc2C(=O)N1c1ccc2c(c1)OCCO2` (stereo unspecified), the “activity change, negative = inhibition” value was 15.6%.
As to `Cc1ccc(NNC(=O)C2CCC2)cc1C`, the Potency is 6.31 µM (active).
In the case of `COc1cccc(-c2cc(NC(C)=O)c3ncc(-c4cccc(C(C)=O)c4)n3c2)c1`, the “activity change, negative = inhibition” value was -16.5%.
On to `CC(C)CN1C(=O)CN(S(C)(=O)=O)CC1(C)C(=O)NCc1ccccc1` (stereo unspecified), for which the “activity change, negative = inhibition” value was 18.3%.
The same measure, in the same setting: the same measure for `c1ccc2c(c1)nnn2-c1ccncc1`: 6.01%; for `COc1ccc(C2=Nc3ccccc3NC(=O)C2N(C(=O)c2cc3ccccc3[nH]2)c2ccccc2)cc1` (stereo unspecified): -2.32%.
Take `CCCCc1ccc(S(=O)(=O)NC(=O)C2(C)CCN2C(=O)c2c(C)noc2C)cc1` (stereo unspecified): the “activity change, negative = inhibition” value is 20.7%.
For `CCCOc1ccc(F)cc1-c1cc(C(=O)Nc2ccc(F)cc2)[nH]n1`, the “activity change, negative = inhibition” value was -12.9%.
Regarding `CC1(C)OC(=O)C2=C(C[C@@H](C3CC3)O[C@H]2c2ccc(Cl)cc2)O1`, the “activity change, negative = inhibition” value was -24.2%.
In the case of `c1ccc(Nc2nc(N3CCOCC3)c3ccccc3n2)cc1`, the Potency is 10 µM (active).
`CCCCNC(=O)c1ccc(-n2c(=S)[nH]c3ccccc3c2=O)cc1`: the activity change, negative = inhibition was 11.5% [at 7.66 µM].
The same measure, in the same setting: the same measure for `COc1ccc2c(c1)CCCO[C@]21O[C@H](CCO)C[C@H](O)[C@H]1O`: -1.05%.
For `O=C(Nc1ccc(F)cc1)C(CCc1ccccc1)N1CCN(CC(=O)N2CCCC2)CC1` (stereo unspecified), the “activity change, negative = inhibition” value is 15.1%.
On to `COc1ccc(Cl)cc1NC(=O)CN(C)C(=O)c1cn(-c2ccccc2)nc1-c1cccs1`, for which the “activity change, negative = inhibition” value was 5.33%.
Turning to `CC1CCc2noc(NC(=O)c3ccc([N+](=O)[O-])cc3)c2C1` (stereo unspecified), the “activity change, negative = inhibition” value is -25.2%.
As to `C[C@H]1CN([C@@H](C)CO)C(=O)c2cc(C3=CCCCC3)cnc2O[C@@H]1CN(C)C(=O)Cc1ccccc1`, the “activity change, negative = inhibition” value was -17.6%.
For the compound `CCc1cccc(C)c1N1C(=O)CN(Cc2ccccc2)C1=S`, the Potency is 5.62 µM (active).
For the compound `CCN(CC(=O)NCc1cccs1)S(=O)(=O)c1ccc(NC(C)=O)cc1`, the “activity change, negative = inhibition” value is 9.52%.
With `Oc1ccc(-c2nnc(Nc3ccccc3)c3ccccc23)cc1`, the “activity change, negative = inhibition” value is 2.85%.
As to `COc1ccc(S(=O)(=O)N[C@@H]2C=C[C@@H](CC(=O)N3CCc4ccccc4C3)O[C@@H]2CO)cc1`, the “activity change, negative = inhibition” value is 5.11%.
Consider `c1ccc(-c2ccc(OCCN3CCOCC3)cc2)cc1`, for which the “activity change, negative = inhibition” value was -16.9%.
Regarding `Cc1ccn(CC(=O)NC2CCCN(Cc3ccccc3F)C2)n1` (stereo unspecified), the “activity change, negative = inhibition” value is -2.79%.
Turning to `Cc1cccc(C)c1NC(=O)CN1CCN(c2ccc(F)cc2)CC1`, the “activity change, negative = inhibition” value is 2.26%.
